Reference: PubChem BioAssay (Tox21)
A number with no mark means an inactive call. Records with an inconclusive call do not appear. Where a call stands in place of a potency, no number is given. Active and inactive are the calls of the source. Unless noted, calls come from the whole dose curve; as a rule, active = well fitted curve in the direction sought with a large enough effect in the repeat runs; inconclusive = weak or mixed curves; inactive = no such curve, though single readings can be large; an effect the other way counts as inactive or inconclusive.

Assays:
[1] = qHTS assay to identify small molecule agonists of the progesterone receptor (PR) signaling pathway - cell viability counter screen (AID 1346799; calls by dose curve; note: nearly all actives have a fitted effect of over 45% in size; note: potency is the fitted concentration of half-maximal effect)
In short: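 HEK293T PR-UAS-bla, 3,000 cells/well, 2% charcoal-stripped FBS; 6 h settle, compound 16 h at 37C/5% CO2; LiveBLAzer 2 h RT, then CellTiter-Glo 30 min RT, luminescence read.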

[2] = qHTS assay to identify small molecule antagonists of the TGF-beta/Smad signaling pathway - cell viability counter screen (AID 1346824); note: nearly all actives have a fitted effect of over 50% in size; note: potency is the fitted concentration of half-maximal effect
In short: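 SBE-bla HEK 293T cells, incubated overnight, then compound plus 0.25 ng/mL TGF-beta1 (stock added) for 5 hr at 37 C. Viability was read in the same wells by CellTiter-Glo luminescence after 30 min at room temperature.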

[3] = qHTS assay to identify small molecule agonists of the TGF-beta/Smad signaling pathway - cell viability counter screen (AID 1346829); note: nearly all actives have a fitted effect of over 45% in size; note: potency is the fitted concentration of half-maximal effect
In short: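 Here the cytotoxicity of library compounds is measured in SBE-bla HEK 293T cells treated for 5 hr, using CellTiter-Glo added to wells already read for the beta-lactamase reporter.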

[4] = target: Thyrotropin-releasing hormone receptor (Homo sapiens) (UniProt P34981); assay: qHTS assay to identify small molecule antagonists of the thyrotropin-releasing hormone receptor (TRHR) signaling pathway (AID 1346877; active = well fitted inhibition curve with a large enough effect in the repeat runs, not every such curve was filed as active; note: series mostly up to about 51 µM)
Chain of Thyrotropin-releasing hormone receptor (Homo sapiens) (P34981 whole entry, looked up): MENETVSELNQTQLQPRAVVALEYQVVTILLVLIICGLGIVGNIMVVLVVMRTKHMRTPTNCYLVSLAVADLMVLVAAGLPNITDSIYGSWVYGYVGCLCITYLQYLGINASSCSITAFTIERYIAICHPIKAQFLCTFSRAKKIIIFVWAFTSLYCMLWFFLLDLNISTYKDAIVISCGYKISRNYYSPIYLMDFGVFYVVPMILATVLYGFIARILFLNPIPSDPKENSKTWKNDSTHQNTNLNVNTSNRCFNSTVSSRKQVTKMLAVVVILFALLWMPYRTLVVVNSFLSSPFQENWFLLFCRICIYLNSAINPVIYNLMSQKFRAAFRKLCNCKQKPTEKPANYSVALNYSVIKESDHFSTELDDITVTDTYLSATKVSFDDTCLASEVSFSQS
In short: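 Overnight-plated (18 h, 37 °C) HEK293 cells expressing TRHR were dye-loaded 2 h, treated with compound, then stimulated with TRH at 1 nM final. Fluorescence intensity was captured every second for 3 min.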

[5] = target: Thyrotropin-releasing hormone receptor (Homo sapiens) (UniProt P34981); assay: qHTS assay to identify small molecule agonists of the thyrotropin-releasing hormone receptor (TRHR) signaling pathway (AID 1346891; calls by dose curve;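 note: HEK293 cells expressing TRHR with calcium dye readout; series mostly up to about 58 µM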)
In short: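 HEK293/TRHR cells, 1500 per well, 18 h 37 °C; Ca dye 2 h 37 °C; pin-tool compound addition (agonist mode); kinetic fluorescence 3 min, 1 s reads; 15 concentrations, triplicate.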

[6] = Human pregnane X receptor (PXR) small molecule agonists, qHTS cell viability counter screen (AID 1346977); note: nearly all actives have a fitted effect of over 50% in size; note: potency is the fitted concentration of half-maximal effect
In short: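 Fluorescence read-out (CellTiter-Fluor) of viability in PXR-Luc HepG2 cells, multiplexed with the luciferase agonist read. Compounds in DMSO added after 5hr plating; 24hr total exposure at 37C, 5% CO2.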

[7] = Caspase-3/7 induction in HepG2 cells by small molecules, qHTS assay (AID 1346978); note: nearly all actives have a fitted effect of over 15% in size; note: potency is the fitted concentration of half-maximal effect
In short: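 Wild-type HepG2 cells, 2,000/well, settled 5 hr at 37 C and 5% CO2, then compound-treated for 17 hr; caspase-3/7 activity read by luminescent Caspase-Glo 3/7 after 30 min at room temperature.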

[8] = Caspase-3/7 induction in CHO-K1 cells by small molecules, qHTS cell viability counter screen (AID 1346979); note: nearly all actives have a fitted effect of over 35% in size; note: potency is the fitted concentration of half-maximal effect
In short: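 CHO-K1 wt, 1,500 cells/well; 5hr pre-incubation 37C/5% CO2; compound pin transfer (DMSO); 16hr exposure; CellTiter-Fluor added, 1hr, fluorescence read.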

[9] = Caspase-3/7 induction in CHO-K1 cells by small molecules, qHTS assay (AID 1346980); note: nearly all actives have a fitted effect of over 15% in size; note: potency is the fitted concentration of half-maximal effect
In short: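 Wild-type CHO-K1 cells exposed to compounds for 17hr at 37 C, 5% CO2. Caspase-3/7 activity then measured by Caspase-Glo 3/7 luminescence after 30min at room temperature.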

[10] = Caspase-3/7 induction in HepG2 cells by small molecules, qHTS cell viability counter screen (AID 1346981); note: nearly all actives have a fitted effect of over 30% in size; note: potency is the fitted concentration of half-maximal effect
In short: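 Treatment of HepG2 cells with DMSO-delivered compounds ran 16 hr at 37 C following a 5-hr pre-incubation of 2,000 cells/well. CellTiter-Fluor fluorescence, read after 1 hr, served as the viability measure in a qHTS format.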

[11] = target: Nuclear receptor subfamily 1 group I member 2 (Homo sapiens) (UniProt O75469); assay: Human pregnane X receptor (PXR) small molecule agonists, qHTS assay (AID 1346982); note: nearly all actives have a fitted effect of over 35% in size; note: potency is the fitted concentration of half-maximal effect
Chain of Nuclear receptor subfamily 1 group I member 2 (Homo sapiens) (O75469 whole entry, looked up): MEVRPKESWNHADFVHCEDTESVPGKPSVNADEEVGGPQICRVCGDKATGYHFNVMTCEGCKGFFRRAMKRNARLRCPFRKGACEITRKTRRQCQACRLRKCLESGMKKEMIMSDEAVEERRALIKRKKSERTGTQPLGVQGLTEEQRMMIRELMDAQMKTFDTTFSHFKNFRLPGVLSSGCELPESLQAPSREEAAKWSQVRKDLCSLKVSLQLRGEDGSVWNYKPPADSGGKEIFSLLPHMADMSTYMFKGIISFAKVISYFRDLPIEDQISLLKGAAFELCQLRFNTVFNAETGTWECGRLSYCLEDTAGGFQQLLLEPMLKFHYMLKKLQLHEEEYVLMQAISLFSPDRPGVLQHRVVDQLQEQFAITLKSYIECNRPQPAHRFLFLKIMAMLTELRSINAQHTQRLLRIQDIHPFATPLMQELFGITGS
In short: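 Stable HepG2 line reporting PXR-mediated CYP3A4 expression via luciferase. Treatment: 24 hr with compounds in DMSO at 37 C. Detection: ONE-Glo luminescence.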

[12] = target: Cytochrome P450 2C19 (Homo sapiens) (UniProt P33261); assay: Cytochrome P450 Family 2 Subfamily C Member 19 (CYP2C19) small molecule antagonists: luciferase reporter qHTS assay (AID 1671197); note: nearly all actives have a fitted effect of over 65% in size; note: potency is the fitted concentration of half-maximal effect
Chain of Cytochrome P450 2C19 (Homo sapiens) (P33261 whole entry, looked up): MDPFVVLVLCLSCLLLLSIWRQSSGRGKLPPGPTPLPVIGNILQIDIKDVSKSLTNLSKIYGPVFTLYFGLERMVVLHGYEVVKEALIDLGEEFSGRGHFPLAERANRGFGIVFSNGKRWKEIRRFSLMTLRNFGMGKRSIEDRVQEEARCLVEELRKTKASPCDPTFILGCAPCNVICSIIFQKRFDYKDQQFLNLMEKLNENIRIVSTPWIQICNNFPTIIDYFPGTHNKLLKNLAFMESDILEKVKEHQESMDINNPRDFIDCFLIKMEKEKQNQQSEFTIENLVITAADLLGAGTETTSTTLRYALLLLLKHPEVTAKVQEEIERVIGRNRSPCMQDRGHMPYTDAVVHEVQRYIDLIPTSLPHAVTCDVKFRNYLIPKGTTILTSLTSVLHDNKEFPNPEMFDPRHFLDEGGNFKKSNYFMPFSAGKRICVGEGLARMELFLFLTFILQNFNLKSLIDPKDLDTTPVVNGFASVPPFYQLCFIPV
In short: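 Light output is proportional to CYP2C19 activity: proluciferin substrate is converted to luciferin, then detected by a luciferin detection reagent that also stops the 1 h, 37C NADPH-driven reaction. Ketoconazole serves as positive control.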

[13] = target: Cytochrome P450 2C9 (Homo sapiens) (UniProt P11712); assay: Cytochrome P450 Family 2 Subfamily C Member 9 (CYP2C9) small molecule antagonists: luciferase reporter qHTS assay (AID 1671198); note: nearly all actives have a fitted effect of over 50% in size; note: potency is the fitted concentration of half-maximal effect
Chain of Cytochrome P450 2C9 (Homo sapiens) (P11712 whole entry, looked up): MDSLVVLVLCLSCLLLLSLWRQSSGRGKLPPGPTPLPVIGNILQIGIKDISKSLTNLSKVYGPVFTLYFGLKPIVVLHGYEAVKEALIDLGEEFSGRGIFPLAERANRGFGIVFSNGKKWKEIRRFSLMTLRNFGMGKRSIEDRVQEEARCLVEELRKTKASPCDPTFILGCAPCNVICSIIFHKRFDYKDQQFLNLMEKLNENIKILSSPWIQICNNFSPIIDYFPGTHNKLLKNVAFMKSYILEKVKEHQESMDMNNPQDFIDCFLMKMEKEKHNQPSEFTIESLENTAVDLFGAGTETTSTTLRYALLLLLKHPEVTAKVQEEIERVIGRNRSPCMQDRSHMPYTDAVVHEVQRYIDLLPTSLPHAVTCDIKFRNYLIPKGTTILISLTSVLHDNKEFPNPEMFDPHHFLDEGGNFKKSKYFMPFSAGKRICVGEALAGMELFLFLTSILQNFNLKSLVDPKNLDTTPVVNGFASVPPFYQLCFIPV
In short: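 P450-Glo proluciferin substrate with CYP2C9 enzyme; 10 min RT preincubation, then NADPH regeneration 1 h at 37C; luciferin detection reagent 20 min RT, luminescence in relative luminescence units.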

[14] = target: Voltage-gated inwardly rectifying potassium channel KCNH2 (Homo sapiens) (UniProt Q12809); assay: Human Ether-a-go-go-Related Gene (hERG) channel small molecule antagonists: fluorescence cell-based qHTS assay (AID 1671200); note: nearly all actives have a fitted effect of over 50% in size; note: potency is the fitted concentration of half-maximal effect
Chain of Voltage-gated inwardly rectifying potassium channel KCNH2 (Homo sapiens) (Q12809 whole entry, looked up): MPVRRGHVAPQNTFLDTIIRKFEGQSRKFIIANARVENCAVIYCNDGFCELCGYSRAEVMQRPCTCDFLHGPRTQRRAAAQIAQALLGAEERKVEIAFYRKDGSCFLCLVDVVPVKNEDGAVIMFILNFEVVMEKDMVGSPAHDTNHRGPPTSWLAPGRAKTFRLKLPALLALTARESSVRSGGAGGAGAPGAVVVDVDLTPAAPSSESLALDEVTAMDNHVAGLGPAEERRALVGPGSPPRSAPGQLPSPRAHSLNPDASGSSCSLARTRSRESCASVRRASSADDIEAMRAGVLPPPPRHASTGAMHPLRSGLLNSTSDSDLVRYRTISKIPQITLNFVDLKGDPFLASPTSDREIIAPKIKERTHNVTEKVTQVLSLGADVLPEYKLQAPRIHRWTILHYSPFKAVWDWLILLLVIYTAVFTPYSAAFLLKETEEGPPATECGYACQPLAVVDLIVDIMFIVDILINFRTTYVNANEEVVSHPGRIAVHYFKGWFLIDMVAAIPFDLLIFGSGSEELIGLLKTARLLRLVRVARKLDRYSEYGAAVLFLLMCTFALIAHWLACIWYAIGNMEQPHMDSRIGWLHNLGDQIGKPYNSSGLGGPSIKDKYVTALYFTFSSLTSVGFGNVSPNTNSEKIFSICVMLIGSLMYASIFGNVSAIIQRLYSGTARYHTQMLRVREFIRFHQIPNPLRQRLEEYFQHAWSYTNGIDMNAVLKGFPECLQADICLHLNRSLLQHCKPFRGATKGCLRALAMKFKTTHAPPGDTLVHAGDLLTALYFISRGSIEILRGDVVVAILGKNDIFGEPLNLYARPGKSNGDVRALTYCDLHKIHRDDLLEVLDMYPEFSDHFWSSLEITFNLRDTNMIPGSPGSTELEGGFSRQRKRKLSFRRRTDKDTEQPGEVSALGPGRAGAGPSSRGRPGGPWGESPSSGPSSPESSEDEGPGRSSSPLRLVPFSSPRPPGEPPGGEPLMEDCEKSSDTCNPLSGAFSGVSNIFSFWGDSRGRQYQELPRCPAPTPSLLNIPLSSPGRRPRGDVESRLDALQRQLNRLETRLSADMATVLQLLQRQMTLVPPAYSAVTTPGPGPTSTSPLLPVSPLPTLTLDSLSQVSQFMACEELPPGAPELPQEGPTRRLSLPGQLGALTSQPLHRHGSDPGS
In short: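 Read-out: thallium influx as a surrogate for potassium, tracked as fluorescence (480 nm ex/540 nm em) every second for 2 min after Stimulus Buffer addition in dye-loaded hERG-U2OS cells.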

[15] = qHTS assay to identify small molecule agonists of the TGF-beta/Smad signaling pathway (AID 1346859; active = well fitted activation curve with a large enough effect in the signal ratio in the repeat runs, not every such curve was filed as active; the % refers to the signal ratio; note: series mostly up to about 77 µM)
In short: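 Read-out: fluorescence at 460 and 530 nm (405 nm excitation) after a 2 hr room-temperature incubation with beta-lactamase FRET substrate. SBE-bla HEK 293T cells had been treated with test compounds for 5 hr at 37 C.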

[16] = target: Nuclear receptor subfamily 1 group I member 2 (Rattus norvegicus) (UniProt Q9R1A7); assay: Rat pregnane X receptor (rPXR) activation by small molecules, qHTS assay (AID 1346983); conditions: rPXR luciferase reporter cells, One-Glo luminescence, 24 h; max activation: hits give high values; note: nearly all actives have a fitted effect of over 20% in size
Chain of Nuclear receptor subfamily 1 group I member 2 (Rattus norvegicus) (Q9R1A7 whole entry, looked up): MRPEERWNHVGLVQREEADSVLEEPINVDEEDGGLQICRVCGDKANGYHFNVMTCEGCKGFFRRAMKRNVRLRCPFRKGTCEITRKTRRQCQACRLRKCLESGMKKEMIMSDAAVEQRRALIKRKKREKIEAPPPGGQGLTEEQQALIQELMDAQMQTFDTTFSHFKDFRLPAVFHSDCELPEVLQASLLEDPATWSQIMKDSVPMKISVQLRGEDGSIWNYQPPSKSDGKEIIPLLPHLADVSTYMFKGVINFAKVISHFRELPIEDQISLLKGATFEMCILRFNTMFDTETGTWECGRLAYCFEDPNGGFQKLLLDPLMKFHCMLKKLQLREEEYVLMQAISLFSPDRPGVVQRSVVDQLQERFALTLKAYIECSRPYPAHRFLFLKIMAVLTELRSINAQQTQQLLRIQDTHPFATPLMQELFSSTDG
In short: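 Cell-based rPXR activation assay: rPXR cells, 2,000 per well, rested 5hr at 37 C, then exposed to compounds in DMSO for 24 hr at 37 C. Luciferase activity read by One-Glo luminescence after 30 min at room temperature.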

[17] = target: Nuclear receptor subfamily 1 group I member 2 (Homo sapiens) (UniProt O75469); assay: CYP3A4 induction through human pregnane X receptor (PXR) by small molecules, qHTS assay (AID 1346984); note: nearly all actives have a fitted effect of over 40% in size
In short: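 After 24 h at 37C with compound, DPX-2 cells (HepG2, co-transfected PXR response element and CYP3A4 promoter-luciferase) got 3uM final P450-Glo Luciferin-IPA for 3 h; One-Glo luminescence followed.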

[18] = target: Cytochrome P450 2D6 (Homo sapiens) (UniProt P10635); assay: Cytochrome P450 Family 2 Subfamily D Member 6 (CYP2D6) small molecule antagonists: luciferase reporter qHTS assay (AID 1671196); note: nearly all actives have a fitted effect of over 50% in size; note: potency is the fitted concentration of half-maximal effect
Chain of Cytochrome P450 2D6 (Homo sapiens) (P10635 whole entry, looked up): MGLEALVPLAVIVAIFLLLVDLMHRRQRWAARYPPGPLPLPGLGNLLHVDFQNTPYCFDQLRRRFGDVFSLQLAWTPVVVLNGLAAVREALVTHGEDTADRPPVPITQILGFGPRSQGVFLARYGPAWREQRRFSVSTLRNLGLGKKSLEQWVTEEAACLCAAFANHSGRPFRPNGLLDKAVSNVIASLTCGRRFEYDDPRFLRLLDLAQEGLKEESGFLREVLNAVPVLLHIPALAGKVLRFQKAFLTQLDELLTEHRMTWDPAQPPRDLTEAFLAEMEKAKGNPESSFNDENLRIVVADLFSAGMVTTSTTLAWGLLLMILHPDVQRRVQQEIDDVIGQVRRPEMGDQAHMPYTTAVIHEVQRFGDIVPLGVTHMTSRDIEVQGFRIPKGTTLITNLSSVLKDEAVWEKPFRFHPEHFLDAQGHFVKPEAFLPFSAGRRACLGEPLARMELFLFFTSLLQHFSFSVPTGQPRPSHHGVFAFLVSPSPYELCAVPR
In short: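 Chemicals tested for interference with CYP2D6 activity; proluciferin substrate, NADPH regeneration, 1 h at room temperature, luminescent detection.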

[19] = target: Cytochrome P450 1A2 (Homo sapiens) (UniProt P05177); assay: Cytochrome P450 Family 1 Subfamily A Member 2 (CYP1A2) small molecule antagonists: luciferase reporter qHTS assay (AID 1671199); note: nearly all actives have a fitted effect of over 50% in size; note: potency is the fitted concentration of half-maximal effect
Chain of Cytochrome P450 1A2 (Homo sapiens) (P05177 whole entry, looked up): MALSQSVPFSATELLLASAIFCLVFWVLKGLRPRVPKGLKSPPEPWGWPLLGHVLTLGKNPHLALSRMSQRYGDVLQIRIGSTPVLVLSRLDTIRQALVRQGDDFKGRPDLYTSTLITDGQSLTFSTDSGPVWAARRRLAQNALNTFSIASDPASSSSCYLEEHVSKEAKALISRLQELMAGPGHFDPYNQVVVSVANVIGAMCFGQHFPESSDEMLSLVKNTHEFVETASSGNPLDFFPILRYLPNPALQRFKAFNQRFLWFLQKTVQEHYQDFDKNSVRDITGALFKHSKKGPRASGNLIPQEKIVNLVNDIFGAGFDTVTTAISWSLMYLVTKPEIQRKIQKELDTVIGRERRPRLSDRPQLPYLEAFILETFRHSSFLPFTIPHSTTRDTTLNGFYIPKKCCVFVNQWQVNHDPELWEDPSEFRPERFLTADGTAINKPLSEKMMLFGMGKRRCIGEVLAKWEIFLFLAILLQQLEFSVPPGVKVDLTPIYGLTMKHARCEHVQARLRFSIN
In short: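 Read-out is luminescence from luciferin detection reagent (20 min) proportional to CYP1A2 activity; compounds in DMSO preincubated 10 min with enzyme and proluciferin substrate, then NADPH regeneration solution, 1 h, room temperature.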

| SMILES | Potency [1] | Potency [2] | Potency [3] | Potency [4] | Potency [5] | Potency [6] | Potency [7] | Potency [8] | Potency [9] | Potency [10] | Potency [11] | Potency [12] | Potency [13] | Potency [14] | outcome [15] | max activation [16] [%] | Potency [17] | Potency [18] | Potency [19] |
| --- | --- | --- | --- | --- | --- | --- | --- | --- | --- | --- | --- | --- | --- | --- | --- | --- | --- | --- | --- |
| Oc1ccc(C2(c3ccc(O)c(C4CCCCC4)c3)CCCCC2)cc1C1CCCCC1 | 27.3 µM (active) | 43.6 µM (active) | 49 µM (active) | inactive | inactive | 19.3 µM (active) | 24.3 µM (active) | 13.7 µM (active) | 13.7 µM (active) | 30.6 µM (active) | 8.63 µM (active) | 8.94 µM (active) | 2.52 µM (active) | inactive |  |  |  |  |  |
| CCCCCCCCCCCCCCCCC(C(=O)O)C(O)(CC(=O)O)C(=O)O (centres undefined) | inactive | inactive |  | inactive | inactive | inactive | inactive | inactive | inactive | inactive | inactive | inactive | inactive | inactive | inactive | -2.33 | inactive | 34.7 µM (active) |  |
| Cc1ccc2nc(-c3ccc(N)cc3)sc2c1S(=O)(=O)O | inactive | inactive | inactive | inactive |  | inactive | inactive | inactive | inactive | inactive | 2.69 µM (active) | 22.1 µM (active) | 15.7 µM (active) | inactive |  |  |  |  |  |
| C=COCCCC | inactive | inactive |  |  |  | inactive | inactive | inactive | inactive | inactive | inactive | inactive | inactive | inactive | inactive |  |  |  | inactive |
| CN[C@H]1CC[C@@H](c2ccc(Cl)c(Cl)c2)c2ccc(S(N)(=O)=O)cc21 | 48.6 µM (active) | inactive |  | inactive | inactive | 61.1 µM (active) |  | 61.1 µM (active) |  | 61.1 µM (active) | inactive | 50.2 µM (active) |  | 9.77 µM (active) | inactive |  |  | 1.42 µM (active) | inactive |
| CCCCCN=C(N)N/N=C/c1c[nH]c2ccc(OC)cc12 | 16.8 µM (active) | 26.8 µM (active) | 23.9 µM (active) | inactive | inactive | 18.8 µM (active) | 11.9 µM (active) | 29.8 µM (active) | inactive | 26.6 µM (active) | inactive | inactive | 38.9 µM (active) | 10.7 µM (active) |  | -0.704 | inactive | inactive |  |
| O=C1c2ccccc2C(=O)c2c(Cl)cccc21 | inactive | inactive |  | inactive |  | inactive | inactive |  | inactive | inactive | 10.2 µM (active) | 18.8 µM (active) |  | inactive | inactive |  |  | inactive | 0.0473 µM (active) |
| C=Cc1ccncc1 | inactive | inactive |  | inactive | inactive |  | inactive | inactive | inactive | inactive | inactive | inactive |  | inactive | inactive |  |  | inactive |  |
| CCCCCc1ccc(O)cc1 | inactive | inactive |  |  |  | inactive |  |  | inactive | inactive |  | 22.4 µM (active) | 63.3 µM (active) | inactive | inactive |  |  |  |  |
| c1ccc(-c2ccc(C(c3ccccc3)n3ccnc3)cc2)cc1 (centres undefined) | 16.8 µM (active) | inactive |  |  |  |  | inactive | 18.8 µM (active) | inactive |  | 23.7 µM (active) | 0.617 µM (active) | 0.219 µM (active) | 7.56 µM (active) | inactive |  |  | 1.55 µM (active) |  |
| CCc1cccc(C)c1N(C(=O)C(=O)O)C(C)COC (centres undefined) | inactive | inactive |  | inactive |  | inactive | inactive | inactive | inactive | inactive | inactive | inactive |  | inactive | inactive |  |  |  | inactive |
| Cc1cccc2c1ccc1ccccc12 | inactive | inactive |  | inactive |  | inactive | inactive | inactive | inactive | inactive | inactive | 79.6 µM (active) |  | inactive | inactive |  |  | inactive |  |
